Source: PubChem BioAssay (NCATS)
Inconclusive results are not listed. Calls of active or inactive are those of the source. Calls follow the shape of the dose curve; as a rule, active = well fitted curve in the direction sought with a large enough effect; inconclusive = small, poorly fitted or top-dose-only effect, or another doubt; inactive = no such curve, though single readings can be large; an effect the other way counts as inactive or inconclusive.

What was measured:
[1] = target: Luciferin 4-monooxygenase (Photinus pyralis) (UniProt P08659); test: Firefly luciferase counterscreen qHTS: Assay Interference Panel against the NCATS CANVASS Library (AID 1347363)
Chain of Luciferin 4-monooxygenase (Photinus pyralis) (P08659 whole entry, looked up): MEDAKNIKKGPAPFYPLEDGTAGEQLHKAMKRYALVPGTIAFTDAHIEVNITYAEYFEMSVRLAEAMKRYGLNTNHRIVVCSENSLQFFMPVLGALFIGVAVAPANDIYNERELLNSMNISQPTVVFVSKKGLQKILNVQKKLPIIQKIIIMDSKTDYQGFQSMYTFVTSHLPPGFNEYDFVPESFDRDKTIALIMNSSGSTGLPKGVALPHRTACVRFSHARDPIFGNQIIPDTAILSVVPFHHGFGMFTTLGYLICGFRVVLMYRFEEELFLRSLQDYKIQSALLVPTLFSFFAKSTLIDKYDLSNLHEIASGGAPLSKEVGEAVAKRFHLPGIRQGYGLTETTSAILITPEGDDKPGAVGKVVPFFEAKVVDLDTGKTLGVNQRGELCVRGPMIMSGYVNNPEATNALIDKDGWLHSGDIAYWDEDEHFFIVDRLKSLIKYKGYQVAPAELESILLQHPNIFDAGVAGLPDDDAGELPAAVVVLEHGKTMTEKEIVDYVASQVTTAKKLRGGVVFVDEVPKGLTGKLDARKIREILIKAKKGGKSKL
In short: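 Luminescence inhibition readout: compounds (11-point qHTS) sat 15 min at room temperature with substrate mix (0.013 mM luciferin and ATP), then firefly luciferase was added and signal read 5 min later.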

[2] = KB-8-5-11 Cancer Cell Toxicity qHTS against the NCATS CANVASS Library (AID 1347364)
In short: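 KB-8-5-11 cells, 500/well in DMEM + 10% FBS, given compounds in an 11-point series. Incubated 72 h at 37 °C. Viability by CellTiter-Glo luminescence. Confirmation also run with 1 uM tariquidar.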

[3] = KB-3-1 Cancer Cell Toxicity qHTS against the NCATS CANVASS Library (AID 1347366)
In short: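 Luminescence from CellTiter-Glo (10 min, room temperature) measured KB-3-1 viability after 72 hr compound exposure at 37C. Cells were seeded at 500/well and tested in an 11-point series.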

[4] = qHTS for ATAD5 Agonist screened against the NCATS CANVASS Library (AID 1347367)
In short: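 HEK293T-ATAD5 luc reporter; 2000 cells/well; 5hr settle; cpd 11-pt qHTS; 16hr 37C 5% CO2 dark; viability by CellTiter-Fluor (AFC fluorescence); then luciferase luminescence, 30min RT.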

[5] = G06 Cancer Cell Toxicity qHTS against the NCATS CANVASS Library (AID 1347368)
In short: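 G06 dog glioma cells, 500 per well, exposed 72 hr at 37C, 5% CO2 to compounds in an 11-point series. Cytotoxicity read as ATP content by CellTiterGlo luminescence.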

[6] = MCF7 Cancer Cell Toxicity qHTS against the NCATS CANVASS Library (AID 1347369)
In short: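 Cells seeded at 500/well, then compound pinned. Plates incubated 72 hr at 37C, 5% CO2. CellTiterGlo added; luminescence read.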

[7] = J3T Cancer Cell Toxicity qHTS against the NCATS CANVASS Library (AID 1347371)
In short: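 J3T dog glioma cells, 500 per well, treated 72 h at 37C with compounds (11-point qHTS); viability from ATP content by CellTiterGlo luminescence; bortezomib titration as control.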

[8] = target: Nuclear receptor subfamily 1 group I member 3 (Homo sapiens) (UniProt Q14994); test: qHTS for Constitutive Androstane Receptor (CAR) Antagonist screened against the NCATS CANVASS Library (AID 1347372)
Chain of Nuclear receptor subfamily 1 group I member 3 (Homo sapiens) (Q14994 whole entry, looked up): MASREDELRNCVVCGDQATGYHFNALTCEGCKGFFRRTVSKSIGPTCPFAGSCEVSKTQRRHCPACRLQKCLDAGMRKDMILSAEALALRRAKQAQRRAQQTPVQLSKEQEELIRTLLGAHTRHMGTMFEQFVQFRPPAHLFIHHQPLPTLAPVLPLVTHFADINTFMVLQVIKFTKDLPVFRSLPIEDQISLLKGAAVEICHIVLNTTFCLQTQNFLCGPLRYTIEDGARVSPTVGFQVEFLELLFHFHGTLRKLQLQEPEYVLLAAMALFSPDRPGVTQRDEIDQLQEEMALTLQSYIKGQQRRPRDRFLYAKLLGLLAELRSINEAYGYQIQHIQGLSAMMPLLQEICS
In short: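 HepG2-CYP2B6-hCAR double-stable cells plated, 4hr attach; cpd pin-transferred; CITCO 50 nM final; 24hr 37C/5% CO2; CellTiter-Fluor 1hr (fluorescence), then ONE-Glo luminescence.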

[9] = target: Nuclear receptor subfamily 1 group I member 3 (Homo sapiens) (UniProt Q14994); test: qHTS for Constitutive Androstane Receptor (CAR) Agonist screened against the NCATS CANVASS Library (AID 1347373)
In short: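 HepG2 cells stably carrying hCAR and a CYP2B6-2.2kb luciferase reporter, treated 24hr at 37C with compounds plus 1.5uM PK11195; activation by ONE-Glo luminescence, viability by CellTiter-Fluor.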

[10] = qHTS for Hypoxia signaling pathway (HIF-1) antagonists against the NCATS CANVASS Library (AID 1347374)
In short: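 HRE-bla ME-180 cells in medium with 0.5% dialyzed FBS received compounds (11-point series) plus CoCl2 (60 uM addition stock) for 17 hrs at 37C. Beta-lactamase activity read with CCF4 (405 nm ex, 460/530 nm em); CellTiter-Glo viability measured in same wells.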

[11] = qHTS for Hypoxia signaling pathway (HIF-1) agonists against the NCATS CANVASS Library (AID 1347375)
In short: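 HRE-bla ME-180 cells (0.5% dialyzed FBS) were pre-incubated 5 hrs at 37C, then exposed to compounds in an 11-point series for 17 hrs. Read-out was CCF4-AM beta-lactamase FRET (460/530 nm emissions), with CellTiter-Glo viability in the same wells.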

[12] = 10-beta competent E. coli microbial cell viability qHTS against the NCATS CANVASS Library (AID 1347376)
In short: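 10-beta competent E. coli (0.2 OD) were exposed overnight at 37C to compounds in an 11-point series. Viability was read as ATP-dependent BacTiter-Glo luminescence after 20 min at room temperature.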

[13] = DH5-alpha competent E. coli microbial cell viability qHTS against the NCATS CANVASS Library (AID 1347377); details: outcome: at 46.1 µM (top of the series)
In short: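 DH5-alpha E. coli suspension was exposed to an 11-point compound series overnight at 37 °C. Viable cells quantified by ATP luminescence (BacTiter-Glo) after 20 min at room temperature.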

[14] = qHTS for Inflammasome Signaling Inhibitors: IL-1-beta AlphaLISA screen against the NCATS CANVASS Library (AID 1347379)
In short: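 THP-1 cells pretreated 1 hr with compound (up to 57.5 uM final), then stimulated with LPS (250 ng/mL final) and ATP (1.25 mM final). Secreted IL-1B measured by AlphaLISA after 16 hr; glyburide as positive control.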

[15] = Inflammasome Signaling qHTS Counterscreen: IL-1-beta AlphaLISA counterscreen against the NCATS CANVASS Library (AID 1347381)
In short: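 Cell-free interference check: compounds added to medium spiked with 4 pg purified IL-1β. Anti-IL-1β acceptor beads (6 ug/mL) with 0.6 nM biotinylated antibody added for 1 h at RT, then streptavidin donor beads (24 ug/mL) for 30 min in the dark. AlphaLISA read at 680/615 nm.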

[16] = qHTS for Activators of p53 Stress Response Pathway screened against the NCATS CANVASS Library (AID 1347388)
In short: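 Beta-lactamase reporter driven by p53 response elements in HCT-116 cells, read as the 460 nm/530 nm emission ratio after CCF4 loading, following 16 h of exposure to an 11-point series. Cell viability was measured in the same wells by CellTiter-Glo luminescence.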

[17] = Secretion counterscreen for inhibitors of the SERCaMP assay screened against the NCATS CANVASS Library (AID 1347390)
In short: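 SH-SY5Y-GLuc STOP cells; 4 h attach; cpds 0.001 - 77 uM (qHTS, 11 pts), 20 h 37C/5% CO2; coelenterazine in glow buffer; luminescence, 5 s exposure.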

[18] = qHTS for activators of dead-cell proteases activity screened against the NCATS CANVASS Library (AID 1347392)
In short: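 Compounds are pin-transferred onto attached HepG2 cells, giving 11 final concentrations. After 5 h at 37C, AAF-aminoluciferin reagent is added and luminescence is recorded at room temperature.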

[19] = Vero-766 cells viability qHTS against the NCATS CANVASS Library: Counterscreen for Zika virus inhibition assay (AID 1347394)
In short: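 Vero 766, no virus; 1000 cells/well; o/n attach; cpd 11-pt; 72 h, 37C, 5% CO2; CTG luminescence; cell-free media wells = 100% inhibition.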

[20] = qHTS for inhibitors of Wild type Zika virus screened against the NCATS CANVASS Library (AID 1347396)
In short: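 Vero 766 (African green monkey) cells, 1000 per well, attached overnight, then compounds were added in an 11-point series before wild-type Zika virus infection. After 72 h at 37C, cell viability was read as CellTiter Glo luminescence.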

Measured: Potency

CC(=O)N[C@H]1CCN2CCC[C@H]12
inactive: all assays above

CO[C@@H](/C=C/CC/C=C/C(=O)O)[C@@H](O)[C@H](C)[C@@H](O)/C(C)=C/[C@H](C)C(=O)CCCC1CC(=O)NC(=O)C1
inactive: all assays above

CNCCc1c[nH]c2ccccc12
inactive: all assays above

COc1ccc(C23Oc4cc(OC)cc(OC)c4[C@](O)([C@H](c4ccccc4)C2C(=O)NCCCCNC(=O)c2ccccc2)[C@@H]3O)cc1 (stereo not given in full)
inactive: all assays above

CCC[C@H]1CC[C@H]2[C@H](C)CCC[C@H]2N1
inactive: all assays above

CNCCc1ccc(O)cc1
inactive: all assays above

COC(=O)C1=C2Nc3ccccc3[C@@]23CCN2CC(C(C)=O)C1C[C@H]23 (stereo not given in full)
inactive: all assays above
